# Data: article PMC5540273 (PLoS ONE, 2017)
# Key:
# Conditions in all cases: concentration: 1 μM,replicates: in singlicate; n = 1
# FYN = tested on: FYN
# GAK = tested on: GAK
# GCN2(Kin.Dom.2,S808G) = tested on: T1, GCN2(Kin.Dom.2,S808G)
# T1 construct: gene EIF2AK4
# GRK1 = tested on: GRK1
# GRK2 = tested on: T2, GRK2
# T2 construct: gene ADRBK1
# GRK3 = tested on: T3, GRK3
# T3 construct: gene ADRBK2
# GRK4 = tested on: GRK4
# GRK7 = tested on: GRK7
# GSK3A = tested on: GSK3A
# GSK3B = tested on: GSK3B
# HASPIN = tested on: T4, HASPIN
# T4 construct: gene GSG2
# HCK = tested on: HCK
# HIPK1 = tested on: HIPK1
# HIPK2 = tested on: HIPK2
# HIPK3 = tested on: HIPK3
# HIPK4 = tested on: HIPK4
# HPK1 = tested on: HPK1
# HUNK = tested on: HUNK
# ICK = tested on: ICK
# IGF1R = tested on: IGF1R
# 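Further: KINOMEscan kinase panel screen.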
Structure (SMILES),%Inh (FYN) [%],%Inh (GAK) [%],"%Inh (GCN2(Kin.Dom.2,S808G)) [%]",%Inh (GRK1) [%],%Inh (GRK2) [%],%Inh (GRK3) [%],%Inh (GRK4) [%],%Inh (GRK7) [%],%Inh (GSK3A) [%],%Inh (GSK3B) [%],%Inh (HASPIN) [%],%Inh (HCK) [%],%Inh (HIPK1) [%],%Inh (HIPK2) [%],%Inh (HIPK3) [%],%Inh (HIPK4) [%],%Inh (HPK1) [%],%Inh (HUNK) [%],%Inh (ICK) [%],%Inh (IGF1R) [%]
COC(=O)c1cccc(NC(=O)NC2CCN(c3ccnc(NCc4ccc(F)cc4)n3)CC2)c1 [GSK1379860],10,0,0,0,0,38,0,0,6,8,17,35,0,47,10,0,24,0,0,0
FC(F)(F)c1cc(Br)cc(Nc2nccc(-c3cnn4ncccc34)n2)c1 [GW810578],0,20,12,7,14,8,0,10,90.4,89,0,12,99.1,99.4,97.9,76,13,0,97.8,0
Cc1ccc2c(-c3ccnc(Nc4ccc(C(F)(F)F)cc4)n3)cnn2n1 [GW819776],9,0,3,28,0,3,21,0,74,36,12,30,89,80,79,43,0,0,66,7
COc1cc(Nc2nccc(N3CCC(NC(=O)c4cccc(C#N)c4)C3)n2)cc(OC)c1OC (stereo not drawn) [GSK1379751],0,47,9,0,0,33,0,0,0,5,8,0,0,0,3,0,45,0,0,0
O=C(NCC1CC1)c1ccc(-c2cc(C(=O)NC3CC3)ccc2F)cc1 [GW810445],0,0,0,1,19,0,0,0,0,0,2,10,0,0,0,12,0,56,0,0
NC(=O)c1ccc(-c2cc3ncnc(SCC(=O)O)c3s2)cc1,0,45,0,30,0,0,0,0,14,0,0,13,94.8,96.1,92,79,2,0,10,0
COc1cc2ncn(-c3cc(OCC4CCCCC4)c(C(N)=O)s3)c2cc1OC [GSK204559],29,79,6,23,7,40,27,98,0,0,0,0,9,0,0,68,39,0,0,5
COc1ccc(Nc2nccc(N3CCC(NC(=O)c4cccc(C#N)c4)C3)n2)cc1 (stereo not drawn) [GSK1379730],0,0,2,0,3,8,0,0,0,13,6,5,0,0,0,2,42,0,0,0
C[C@@H]1CNc2c(sc3ccc4nc(-c5ccc(O)cc5)ccc4c23)C(=O)N1,4,0,12,41,0,0,28,24,9,0,48,35,41,46,21,0,6,5,0,0
CSc1nccc(-c2c(-c3ccc(F)cc3)ncn2CCCN2CCOCC2)n1.Cl [SB-217146],0,6,0,45,0,11,10,0,0,18,0,14,40,0,8,0,0,13,0,0
C[C@@H](Oc1cc(-n2cnc3ccc(-c4ccncc4)cc32)sc1C(N)=O)c1ccccc1Cl [GSK483724],44,49,0,53,7,32,21,0,76,15,87,0,33,19,59,69,64,0,45,19
COc1cccc(CNC(=O)NC2CCN(c3ccnc(Nc4cc(OC)c(OC)c(OC)c4)n3)C2)c1 (stereo not drawn) [GSK1379765],12,0,0,0,0,19,74,0,0,7,11,12,0,34,36,0,38,0,13,0
O=C(NOCC1CC1)c1cc(Br)c(F)c(F)c1Nc1ccc(I)cc1Cl,0,0,10,30,0,0,0,0,33,0,0,8,20,0,0,0,14,8,0,0
CS(=O)c1ccc(-c2coc3ccc(-c4n[nH]c(=O)o4)cc23)cc1 (stereo not drawn),0,0,21,6,0,30,19,15,93.3,15,50,0,99.6,100,99.6,93.6,1,11,29,13
O=C1NCCc2[nH]c(-c3ccncc3)cc21,0,5,0,14,25,36,3,27,88,54,100,20,91.5,97.2,95.5,–,7,0,29,0
Cn1ccc2ncnc(Oc3ccc(NC(=O)Nc4cccc(C(F)(F)F)c4)c(Cl)c3)c21,0,1,21,32,0,0,0,0,28,0,0,47,26,15,0,17,39,2,0,0
CS(=O)(=O)c1cccc(CNc2nc(Nc3ccc4c(c3)[C@@H]3C[C@@H]4CNC3=O)ncc2C(F)(F)F)c1,0,26,57,28,0,0,27,0,74,0,0,0,60,34,7,33,86,0,0,89
